Results: PubChem BioAssay (NCATS)
Records with an inconclusive call do not appear. Active and inactive are the calls of the source. Unless noted, the call rests on the fitted dose curve; in most records, active means well fitted curve in the direction sought with a large enough effect; inconclusive means small, poorly fitted or top-dose-only effect, or another doubt; inactive means no such curve, though single readings can be large; an effect the other way counts as inactive or inconclusive.

Tests used:
[1] = target: Mitogen-activated protein kinase 10 (Mus musculus) (UniProt Q61831); assay: JNK3 AlphaScreen Assay (AID 530; active means well fitted curve in either direction with a large enough effect, not every such curve was filed as active;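 further: kinase came from lysate of stimulated human HepG2 cells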; further: potency means the concentration at half of the fitted maximal effect)
How it was run: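 qHTS format: compounds tested as titrations against IL-1beta/TNF-alpha-activated HepG2 lysate JNK3 with biotin-GST-cJun substrate and 10 uM ATP at room temperature. Loss of anti-phospho-cJun AlphaScreen signal indicates inhibition.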

[2] = Cell Viability - HUV-EC-C (AID 542); further: on the % scale 0 is the no-effect control and ±100 the full control effect; nearly all actives have a fitted effect of over 35% in size
How it was run: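 HUV-EC-C normal human vascular endothelial cells, 1000 cells/well, pre-incubated 5 hr at 37 °C, then exposed to compounds for 40 hr at 37 °C in complete medium. Viability measured as intracellular ATP by CellTiter-Glo luminescence; AC50 from Hill fits.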

[3] = Cell Viability - Renal Proximal Tubule (AID 545); further: nearly all actives have a fitted effect of over 40% in size
How it was run: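 Rat kidney proximal tubule cells, freshly isolated; 1000 cells/well, 5 hr settle, compound 40 hr 37 °C. CellTiter-Glo 20 min RT, luminescence read. AC50 by standard Hill fit.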

[4] = Cellular Toxicity (caspase-3) HepG2 (AID 654);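 further: cells exposed to compound for 16 hours before reading; 0% = DMSO alone and 100% = caspase signal from 100 µM tamoxifen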
How it was run: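 HepG2 cells (1500/well) in complete medium were treated with compounds for 16 hr at 37 °C. Caspase-3/7 activity was then read as luminescence from peptide-aminoluciferin cleavage. AC50 came from Hill fits, normalized to DMSO and 100 uM tamoxifen.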

[5] = MultiTox-Fluor Cytotoxicity Assay - LYMP1-001 - Dead Cells (AID 946);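 further: 0% = DMSO and 100% = tetraoctylammonium bromide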
How it was run: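 AC50 from Hill fit of concentration-response; data normalized to DMSO (basal) and 15 uM tetraoctylammonium bromide (100%). LYMP1-001 lymphoblastoid cells, 2500/well, 16 hr compound at 37 C; dead-cell protease fluorescence, Ex/Em 485/520.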

[6] = MultiTox-Fluor Cytotoxicity Assay - LYMP1-001 - Live Cells (AID 947);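 further: 0% = DMSO only and full inhibition = tetraoctylammonium bromide control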
[7] = MultiTox-Fluor Cytotoxicity Assay - LYMP1-002 - Live Cells (AID 955); further: on the % scale 0 is the no-effect control and ±100 the full control effect
How it was run: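 Human lymphoblastoid LYMP1-002 cells, 2500/well in complete medium, rested 5 hr at 37 C, then exposed to compounds for 16 hr at 37 C. Live-cell protease cleavage of GF-AFC read by fluorescence (Ex/Em 405/510) after 60 min at room temperature; AC50 from Hill fits.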

[8] = Cell Viability - LYMP2-009 (AID 968);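 further: 0% = DMSO alone and the full-kill end = tetraoctylammonium bromide at 92 µM; nearly all actives have a fitted effect of over 55% in size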
[9] = Cell Viability - LYMP2-011 (AID 969);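 further: 0% = DMSO only and full inhibition = 92 µM tetraoctylammonium bromide; nearly all actives have a fitted effect of over 60% in size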
How it was run: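 Human lymphoblastoid cells (2500/well) were plated in complete medium, preincubated 5 hr at 37 C, then exposed to compounds for 24 hr at 37 C. Intracellular ATP was read by CellTiter-Glo luminescence, and AC50 came from Hill-equation concentration-response fits.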

[10] = Cell Viability - LYMP2-023 (AID 975);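 further: cellular ATP measured by luciferase luminescence as viability proxy; plate controls were DMSO only for no effect and 92 µM tetraoctylammonium bromide control for full effect; nearly all actives have a fitted effect of over 55% in size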
How it was run: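 Human lymphoblastoid cells (2500/well) were preincubated 5 hr at 37 C, then exposed to compounds for 24 hr at 37 C in complete medium. Cellular ATP was read by CellTiter-Glo luminescence, and AC50 came from Hill-equation fits.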

[11] = Cell Viability - LYMP2-026 (AID 989); further: on the % scale 0 is the no-effect control and ±100 the full control effect; nearly all actives have a fitted effect of over 50% in size
How it was run: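 Human lymphoblastoid cells (2500/well) in complete medium were preincubated 5 hr at 37 C, then exposed to compounds for 24 hr at 37 C. Cellular ATP was read by CellTiter-Glo luminescence; AC50 from Hill-equation fits of concentration-response data.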

[12] = Cell Viability - LYMP1-002 - Assay at 24 hr (AID 993); further: on the % scale 0 is the no-effect control and ±100 the full control effect
How it was run: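 Human lymphoblastoid LYMP1-002 cells, 2500/well in complete medium, were treated with compounds for 24 h at 37 C; intracellular ATP was read by CellTiter-Glo luminescence. AC50 values came from Hill-equation fits of qHTS concentration-response data.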

[13] = target: Peroxisome proliferator-activated receptor gamma (Homo sapiens) (UniProt P37231); assay: qHTS assay for small molecule agonists of peroxisome proliferator-activated receptor gamma signaling (AID 588536; active means well fitted curve in the direction sought with a large enough effect in the signal ratio, with a control signal flat, not every such curve was filed as active; the % refers to the signal ratio;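 further: 0% = DMSO basal wells and 100% = rosiglitazone at 2 µM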)
Peroxisome proliferator-activated receptor gamma (Homo sapiens), sequence (P37231 whole entry, looked up): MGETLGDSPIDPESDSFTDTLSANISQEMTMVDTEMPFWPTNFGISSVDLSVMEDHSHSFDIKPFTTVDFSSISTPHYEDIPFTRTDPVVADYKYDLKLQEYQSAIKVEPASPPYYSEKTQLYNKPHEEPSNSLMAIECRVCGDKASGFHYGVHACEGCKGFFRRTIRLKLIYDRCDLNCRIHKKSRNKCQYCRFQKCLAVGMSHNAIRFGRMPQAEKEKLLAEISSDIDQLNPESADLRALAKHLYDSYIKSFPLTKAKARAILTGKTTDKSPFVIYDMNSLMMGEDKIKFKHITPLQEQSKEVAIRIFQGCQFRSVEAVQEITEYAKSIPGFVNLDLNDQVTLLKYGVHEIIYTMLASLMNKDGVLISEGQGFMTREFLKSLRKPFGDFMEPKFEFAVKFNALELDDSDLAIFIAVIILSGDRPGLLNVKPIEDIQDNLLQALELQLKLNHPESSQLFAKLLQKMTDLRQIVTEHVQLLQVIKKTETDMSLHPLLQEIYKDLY
How it was run: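 PPAR-gamma-UAS-bla HEK293 cells in medium with 1% charcoal/dextran-treated FBS were exposed to compounds for 16 h at 37 C. Beta-lactamase activity was read with CCF4 substrate (405 nm excitation, 460/530 nm emission).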

[14] = target: Vitamin D3 receptor (Homo sapiens) (UniProt P11473); assay: qHTS assay for small molecule agonists of vitamin D receptor signaling (AID 588543; calls by dose curve;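 further: 0% = DMSO basal and 100% = reference agonist control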)
Vitamin D3 receptor (Homo sapiens), sequence (P11473 whole entry, looked up): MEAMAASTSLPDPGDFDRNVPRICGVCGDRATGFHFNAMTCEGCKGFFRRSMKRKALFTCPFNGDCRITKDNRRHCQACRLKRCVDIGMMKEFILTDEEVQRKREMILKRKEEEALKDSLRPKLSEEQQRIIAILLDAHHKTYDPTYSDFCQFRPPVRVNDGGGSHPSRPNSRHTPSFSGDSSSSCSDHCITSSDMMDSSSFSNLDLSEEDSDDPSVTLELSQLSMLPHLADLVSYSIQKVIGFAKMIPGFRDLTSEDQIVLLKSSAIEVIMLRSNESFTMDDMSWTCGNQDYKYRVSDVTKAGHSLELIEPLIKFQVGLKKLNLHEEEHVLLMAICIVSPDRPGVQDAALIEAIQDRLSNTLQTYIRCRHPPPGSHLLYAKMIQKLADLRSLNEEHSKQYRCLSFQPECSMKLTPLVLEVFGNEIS
How it was run: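 β-lactamase reporter, VDR-UAS-bla HEK293T, agonist mode. Cells plated 5 h at 37 °C, compound titration 16 h at 37 °C, CCF4 dye 2 h RT, ratio 460/530 nm. Hill fit → EC50, efficacy vs 50 nM 1α,25-(OH)2D3.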

[15] = qHTS assay for small molecule disruptors of the mitochondrial membrane potential - 5 hr assay (AID 651755; calls by dose curve; further: nearly all actives have a fitted effect of over 40% in size; further: potency means the concentration at half of the fitted maximal effect)
How it was run: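 HepG2 cells (2,000/well), attached overnight, exposed to compound 5 hr at 37C, then Mito-MPS dye 30 min. Fluorescence read for monomers (490/535 nm) and aggregates (540/590 nm).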

[16] = Cellular Toxicity (caspase-3) NIH 3T3 (AID 666);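 further: 0% = DMSO basal and 100% = 100 µM tamoxifen stimulation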
How it was run: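 Mouse NIH 3T3 fibroblasts (1000 cells/well) were treated with compound for 16 hr at 37°C in complete medium; caspase-3/7 activity was read by Caspase-Glo luminescence. Normalized to DMSO and 100 uM tamoxifen; AC50 from Hill fits.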

[17] = Cellular Toxicity (caspase-3) Renal Proximal Tubule (AID 667);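 further: cells exposed to compound for 16 hours at 37 °C before detection; 0% = DMSO basal and 100% = 10 µM staurosporine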
How it was run: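 Luminescent caspase 3/7 signal from peptide-aminoluciferin cleavage measures apoptosis in freshly isolated rat kidney proximal tubule cells after 16 h compound exposure. Concentration-response data are normalized to DMSO and 10 uM staurosporine, and AC50 values come from Hill equation fits.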

[18] = Cell Viability - LYMP2-019 (AID 973);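 further: 0% = DMSO alone and full effect = 92 µM tetraoctylammonium bromide; nearly all actives have a fitted effect of over 55% in size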
How it was run: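 Human lymphoblastoid cells were seeded at 2500 cells/well, preincubated 5 hr at 37 C, then exposed to compounds for 24 hr at 37 C in complete medium. Intracellular ATP was measured by CellTiter-Glo luminescence; AC50 from Hill fits.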

[19] = Cell Viability - LYMP2-002 (AID 977);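 further: compound exposure lasted 24 h at 37 °C; plate controls were DMSO only for no effect and 92 µM tetraoctylammonium bromide for full effect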
How it was run: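 Human lymphoblastoid LYMP2-002 cells, 2500 per well, exposed to compounds for 24 h at 37 C in complete medium; viability read as intracellular ATP by CellTiter-Glo luminescence, AC50 from Hill fits.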

[20] = Cellular Toxicity (caspase-3) Jurkat (AID 655); conditions: Jurkat caspase-3 activation, luminescence; caspase-3 activation: at 92.2 µM (top of the series), DMSO = 0%, tamoxifen = 100%;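 further: cells exposed to compound for 16 h at 37 °C before reading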
How it was run: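 Luminescent caspase-3/7 readout (aminoluciferin substrate cleavage) in human T-cell leukemia Jurkat cells after 16 hr compound exposure. Concentration-response normalized to DMSO and 100 uM tamoxifen; AC50 by standard Hill equation.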

Clc1cc(Cl)c(Cl)c(Cl)c1
inactive: Potency [1] | Potency [2] | outcome [3] | outcome [4] | outcome [5] | outcome [6] | outcome [7] | Potency [8] | Potency [9] | Potency [10] | Potency [11] | Potency [12] | outcome [13] | outcome [14] | Potency [15]

Cc1cc(Cl)ccc1O
inactive: Potency [1] | Potency [2] | outcome [3] | outcome [4] | Potency [16] | outcome [17] | outcome [5] | outcome [6] | outcome [7] | Potency [8] | Potency [9] | Potency [18] | Potency [11] | Potency [12] | outcome [13] | outcome [14] | Potency [15]

ClCC(Cl)CCl
inactive: Potency [1] | Potency [2] | outcome [3] | Potency [16] | outcome [17] | outcome [6] | outcome [7] | Potency [8] | Potency [9] | Potency [18] | Potency [10] | Potency [19] | Potency [11] | outcome [14] | Potency [15]

CCOP(=S)(OCC)Oc1nc(Cl)c(Cl)cc1Cl
inactive: Potency [2] | outcome [3] | caspase-3 activation [20] -1.27% | Potency [16] | outcome [5] | outcome [6] | outcome [7] | Potency [8] | Potency [9] | Potency [18] | Potency [10] | Potency [19] | Potency [11] | Potency [12] | outcome [13] | outcome [14] | Potency [15]

Nc1ccc([N+](=O)[O-])cc1[N+](=O)[O-]
inactive: Potency [1] | Potency [2] | outcome [3] | caspase-3 activation [20] 1.67% | Potency [16] | outcome [17] | outcome [6] | outcome [7] | Potency [9] | Potency [18] | Potency [10] | Potency [19] | Potency [11] | Potency [12] | outcome [13] | outcome [14]
active: Potency [15] 33.5 µM

CN(C)C(=O)Cl
inactive: Potency [1] | Potency [2] | caspase-3 activation [20] -1.4% | Potency [16] | outcome [17] | outcome [5] | outcome [6] | outcome [7] | Potency [8] | Potency [9] | Potency [18] | Potency [19] | Potency [11] | Potency [12] | outcome [13] | outcome [14] | Potency [15]

C=CCc1cc(OC)c2c(c1)OCO2
inactive: Potency [1] | Potency [2] | outcome [3] | outcome [4] | caspase-3 activation [20] -0.188% | Potency [16] | outcome [17] | outcome [5] | outcome [6] | outcome [7] | Potency [8] | Potency [9] | Potency [19] | Potency [11] | outcome [13] | outcome [14] | Potency [15]

OCCCCO
inactive: Potency [1] | outcome [3] | caspase-3 activation [20] -0.218% | outcome [17] | outcome [6] | outcome [7] | Potency [8] | Potency [9] | Potency [18] | Potency [10] | Potency [19] | Potency [11] | Potency [12] | outcome [13] | outcome [14] | Potency [15]

CCOP(=S)(OCC)SCCSCC
inactive: Potency [2] | outcome [4] | caspase-3 activation [20] -2.31% | Potency [16] | outcome [17] | outcome [6] | Potency [8] | Potency [9] | Potency [10] | Potency [19] | Potency [11] | Potency [12] | outcome [13] | Potency [15]

Clc1cccc2ccccc12
inactive: Potency [1] | outcome [3] | outcome [4] | caspase-3 activation [20] 0.494% | Potency [16] | outcome [17] | outcome [5] | outcome [7] | Potency [8] | Potency [18] | Potency [10] | Potency [19] | Potency [12] | outcome [14] | Potency [15]

N#CC(O)c1ccccc1 (stereo not given)
inactive: Potency [1] | Potency [2] | outcome [3] | outcome [4] | outcome [17] | outcome [5] | outcome [6] | outcome [7] | Potency [9] | Potency [18] | Potency [19] | Potency [11] | Potency [12] | outcome [14] | Potency [15]

CN(C)C(=O)Nc1cccc(C(F)(F)F)c1
inactive: Potency [1] | Potency [2] | outcome [3] | outcome [4] | caspase-3 activation [20] 2.52% | Potency [16] | outcome [17] | outcome [5] | outcome [6] | outcome [7] | Potency [8] | Potency [9] | Potency [18] | Potency [10] | Potency [19] | Potency [11] | Potency [12] | outcome [13] | outcome [14] | Potency [15]

ClC(Cl)c1ccccc1
inactive: Potency [1] | outcome [3] | outcome [4] | caspase-3 activation [20] 2.34% | Potency [16] | outcome [17] | outcome [5] | outcome [6] | outcome [7] | Potency [8] | Potency [9] | Potency [18] | Potency [10] | Potency [19] | Potency [11] | Potency [12] | outcome [13] | outcome [14] | Potency [15]

C=CC(=O)OCCN(C)C
inactive: Potency [1] | outcome [3] | outcome [4] | caspase-3 activation [20] 1.53% | Potency [16] | outcome [17] | outcome [5] | outcome [6] | outcome [7] | Potency [8] | Potency [9] | Potency [18] | Potency [10] | Potency [19] | Potency [11] | Potency [12] | outcome [13] | outcome [14] | Potency [15]

Cc1ccc2c(c1N)C(=O)c1ccccc1C2=O
inactive: outcome [4] | caspase-3 activation [20] -9.07% | outcome [17] | outcome [5] | outcome [6] | outcome [7] | Potency [9] | Potency [18] | Potency [10] | Potency [19] | Potency [11] | outcome [13]
active: Potency [1] 3.98 µM | Potency [15] 2.66 µM

ClP(Cl)(Cl)(Cl)Cl
inactive: Potency [1] | Potency [2] | outcome [3] | outcome [4] | caspase-3 activation [20] 0.993% | Potency [16] | outcome [17] | outcome [5] | outcome [6] | outcome [7] | Potency [8] | Potency [9] | Potency [18] | Potency [10] | Potency [19] | Potency [11] | outcome [13] | outcome [14] | Potency [15]

O=[N+]([O-])c1ccc(Cl)cc1
inactive: Potency [2] | outcome [3] | outcome [4] | caspase-3 activation [20] 1.25% | outcome [17] | outcome [5] | outcome [6] | Potency [8] | Potency [9] | Potency [18] | Potency [10] | Potency [19] | Potency [11] | Potency [12] | outcome [14] | Potency [15]

C=COC(C)=O
inactive: Potency [1] | caspase-3 activation [20] 1.08% | Potency [16] | outcome [5] | outcome [7] | Potency [8] | Potency [9] | Potency [18] | Potency [10] | Potency [19] | Potency [11] | Potency [12] | outcome [14] | Potency [15]

Cc1ccc(N=C=O)cc1N=C=O
inactive: Potency [1] | Potency [2] | outcome [3] | outcome [4] | caspase-3 activation [20] 0.0584% | Potency [16] | outcome [17] | outcome [5] | Potency [8] | Potency [18] | Potency [19] | Potency [12] | outcome [13] | outcome [14]
